# Out of some 320,000 compounds screened, about 22,000 (6.9%) were called active. Another 27% or so got no clear call; they are omitted. The call rests on the fitted dose curve; in most records, active means well fitted inhibition curve with a large enough effect; inconclusive means small, poorly fitted or top-dose-only effect, or another doubt; inactive means no such curve, though single readings can be large or run the other way. Shown is part of a subset that was picked to be rich in actives.
# Assay: Primary qHTS for delayed death inhibitors of the malarial parasite plastid, 96 hour incubation
# Conditions: P. falciparum luciferase reporter growth; series mostly up to 28.7 µM; activity change, negative = inhibition: at the top concentration
# Excerpt: The goal of this screen is to discover new antimalarial compounds that act by inhibiting the development of the apicoplast in the malarial parasite Plasmodium falciparum. The biochemical processes that make this organelle essential for erythrocytic stage parasites are not well understood. However, antibiotics such as azithromycin and tetracycline, which target the apicoplast translational machinery, have a potent antimalarial effect.
# We have developed a cell-based assay that measures parasite growth based on the expression of an integrated copy of a firefly luciferase reporter. To detect small molecules that cause this "delayed death" phenotype, erythrocytes infected with the luciferase-expressing parasites were incubated with compounds for either one or two generations, corresponding to 48 and 96 hours, respectively. Compounds that inhibit parasite growth in the second generation, but not the first, should be enriched in antimalarials that target the apicoplast. Growth inhibition is detected by a decrease in luciferase activity.
# Assay Provider: David Fidock and Eric Ekland, Columbia University
# Keywords: NIH Roadmap, MLPCN, MLI, MLSMR, qHTS, NCGC, qHTS, malaria, luciferase, viability
# Four microliters of infected erythrocytes (2% hematocrit, 0.05% parasitemia final concentration) in culture medium were dispensed and the plates incubated for 96 hours at 37 C in 5% CO2. Two microliters of luciferase detection reagent was added and luminescence was detected by a ViewLux (PerkinElmer) reader.
# On the % scale 0 is the no-effect control and ±100 the full control effect; potency means the concentration at half of the fitted maximal effect.
Structure (SMILES),Potency,"activity change, negative = inhibition"
O=C(Nc1cccc(-n2cnnn2)c1)c1cccnc1,–,33.7% (inactive)
Cc1nc2ccccc2c(=O)n1-c1ccc(NS(=O)(=O)c2ccc(F)cc2F)cc1,–,17.4% (inactive)
Cc1ccc(NC(=O)C(CC(=O)O)C2CCCO2)c(C)c1 (configuration not stated),–,8.69% (inactive)
COc1ccc(NC(=O)CN2C(=O)COc3ccc(S(=O)(=O)N4CCOCC4)cc32)cc1,–,-0.78% (inactive)
CCOC(=O)C1(Cc2cccc(OC)c2)CCCN(C(=O)CCSC)C1 (configuration not stated),0.37 µM (active),–
COc1ccc(S(=O)(=O)N2CCCC(C(=O)NCCCn3ccnc3)C2)cc1OC (configuration not stated),–,9.78% (inactive)
CCOC(=O)Cc1cc(=O)[nH]c(/N=C(\N)Nc2ccc(OC)cc2)n1,–,8% (inactive)
CC(=O)Nc1ccc(NC(=O)CSc2nnc(C3CC3)n2-c2ccccc2)cc1,–,70.6% (inactive)
O=C(NCc1ccncc1)c1ccc(NS(=O)(=O)c2cccc([N+](=O)[O-])c2)cc1,–,-1.86% (inactive)
CC(OC(=O)CNC(=O)c1cccc(F)c1)C(=O)NC1CCCCC1C (configuration not stated),–,-0.897% (inactive)
O=C(NNC(=O)c1cccc(S(=O)(=O)Nc2ccc(Cl)cc2)c1)c1ccc(=O)[nH]c1,–,17.2% (inactive)
CCc1nc2nc(C)c(NS(=O)(=O)c3ccc4c(c3)CCCC4)c(=O)n2[nH]1,–,-11.6% (inactive)
Cc1ccc(C)c(C(=O)COC(=O)Cn2[nH]c(=O)c3ccccc3c2=O)c1,–,-4.63% (inactive)
CCOc1ccc(-c2n[nH]c(C)c2-c2ccccn2)c(O)c1,–,8.94% (inactive)
O=C(NCCc1ccccn1)c1nc(Cn2cc([N+](=O)[O-])cn2)no1,–,1.54% (inactive)
CCOc1ccc(CCNC(=O)COC(=O)CCS(=O)(=O)c2ccc(C)cc2)cc1OCC,–,7.41% (inactive)
Cc1nc(SCC(=O)N2CCc3ccccc3C2)c2c(C)c(C)sc2n1,–,0.135% (inactive)
O=C(Nc1nc2ccccc2s1)c1ccc2c(c1)OCO2,–,31.4% (inactive)
CCSc1nc2c(c(=O)[nH]1)C(c1cccnc1)C(C(=O)OC(C)C)=C(C)N2 (configuration not stated),1.31 µM (active),–
Cc1ccc(S(=O)(=O)N2CCC(C)CC2)cc1C(=O)NCc1ccccn1,–,6.35% (inactive)
COC(=O)Cc1ccc(OC(=O)C2CCN(S(=O)(=O)c3ccc(OC)c(OC)c3)CC2)cc1,–,-0.567% (inactive)
Cc1cccc(-n2c(=O)c3c(C)c(C)sc3n(CC(N)=O)c2=O)c1,–,32.2% (inactive)
Cc1cc(C)n2nc(C(=O)OCC(=O)N(C)CC(=O)Nc3ccc(F)cc3)nc2n1,–,7.58% (inactive)
CCn1c(SCC(=O)Nc2ccc3c(c2)OCCO3)nc2c(c1=O)SC(C)C2 (configuration not stated),–,6.59% (inactive)
COc1ccc(S(=O)(=O)c2c[nH]c(=S)[nH]c2=O)cc1Cl,–,37.2% (inactive)
C=CCn1cc(Cl)cc(C(=O)Nc2ccccc2)c1=O,–,21.7% (inactive)

Structure (SMILES),Potency,"activity change, negative = inhibition"
COCCCn1c(SCC(=O)NC2CCCC2)nnc1-c1ccccc1,–,11.5% (inactive)
CCC(=O)Nc1sc(C(=O)N2CCCCC2)c(C)c1C#N,14.7 µM (active),–
COc1ccc(N=Nc2ccc(O)c(P(=O)(c3ccccc3)c3ccccc3)c2)cc1,–,28% (inactive)
Cc1ccnc(NC(=O)CCC(=O)N(CC(=O)NCCc2ccccc2)Cc2cccs2)c1,–,40.5% (inactive)
O=C(CN1C(=O)COc2ccccc21)Nc1ccc(F)cc1,1.47 µM (active),–
CCOC(=O)CN1C(=O)C(=O)c2cc(C)ccc21,–,125% (inactive)
CC(C)(C)C(=O)NC1CC2CCCC(C1)N2C(=O)Nc1ccccc1F (configuration not stated),–,52% (inactive)
CC1CCN(C(=O)c2cccc(S(=O)(=O)N3CCCc4ccccc43)c2)CC1,–,-9.51% (inactive)
O=C(Nc1nnc(CCN2CCCCC2)s1)c1cccc(Cl)c1,–,29.8% (inactive)
O=C(CSc1nc2ccccc2[nH]1)N/N=C/C=C\c1ccccc1[N+](=O)[O-],–,-5.62% (inactive)
CC(NC(=S)Nc1ccc(S(N)(=O)=O)cc1)c1ccc2c(c1)OCO2 (configuration not stated),4.65 µM (active),–
COc1ccc(C(=O)NCc2nnc(SCCOc3ccccc3)n2C)cc1,–,11.2% (inactive)
CCn1c(SCC(=O)Nc2ccc(OC)c(OC)c2)nnc1-c1c[nH]c2ccccc12,11.7 µM (active),–
Cc1ccc(NC(=O)CCNS(=O)(=O)c2ccc3c(c2)oc(=O)n3C)cc1C,–,14.7% (inactive)
COc1cc(C(C(=O)NC2CCCC2)N(Cc2ccccc2)C(=O)c2snc(C(N)=O)c2N)ccc1O (configuration not stated),–,-1.49% (inactive)
Cc1ccc(S(=O)(=O)N(C)C)cc1NC(=O)C1Cc2ccccc2CN1C(=O)c1ccco1 (configuration not stated),–,-21.9% (inactive)
Clc1cccc(CN2COc3c(cc(Cl)c4cccnc34)C2)c1,0.329 µM (active),–
COc1ccccc1NC(=O)C1=C(C)NC(=O)NC1c1ccc(C)s1 (configuration not stated),6.57 µM (active),–
Cc1csc(NC(=O)C2=COCCO2)n1,–,121% (inactive)
CN(C(=O)CN1C(=O)CCSc2ccc(S(=O)(=O)N3CCCC3)cc21)c1ccccc1,–,-15.5% (inactive)
Cc1cc(O)ccc1-c1cnc2ccccc2n1,2.62 µM (active),–
O=C(COC(=O)CNS(=O)(=O)c1ccc(F)c(F)c1F)NC1CCCC1,–,15% (inactive)
COc1ccccc1NC(=O)C1=C(C)Nc2ncnn2C1c1ccc(C)o1 (configuration not stated),–,-29.5% (inactive)
O=C(O)c1cc(S(=O)(=O)NC2CCCc3ccccc32)ccc1O (configuration not stated),–,5.45% (inactive)
O=C(CCCCCn1c(=S)[nH]c2ccsc2c1=O)NC1CCCCC1,13.1 µM (active),–
COc1ccc(S(=O)(=O)N2CCC(C(=O)N3CCCC3)CC2)cc1C,–,-10.4% (inactive)
